Tau ThT inhib = qHTS for Inhibitors of Tau Fibril Formation, Thioflavin T Binding; 270,000 tested, 2.1% active; AID 1460, 2008; recombinant tau K18 P301L, heparin-induced fibrillization, ThT fluorescence; Microtubule-associated protein tau (Homo sapiens), P10636; Potency, µM (top dose mostly 57.4 µM), inactives show top-dose activity, negative = inhibition, actives largely listed as inhibitors; also: potency is read from the fitted curve at half-maximal effect; nearly all actives have a fitted effect of over 55% in size
Target sequence (P10636 561-689 P618L limits assumed): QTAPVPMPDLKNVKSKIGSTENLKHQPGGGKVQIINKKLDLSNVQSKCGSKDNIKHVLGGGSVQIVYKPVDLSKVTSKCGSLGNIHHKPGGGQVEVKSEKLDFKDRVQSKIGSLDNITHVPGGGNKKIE
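Using a mix of unlabeled (15 uM) and Alexa 594-labeled (0.24 uM) tau K18 P301L, heparin-triggered fibrillization over 6 hr at 37 C was scored by ThT fluorescence.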
Tau fluor cs = Counterscreen qHTS for Inhibitors of Tau Fibril Formation, Fluorescence Polarization | tau K18 P301L Alexa594 fluorescence, heparin fibrillization | Potency, µM (top dose mostly 57.7 µM), without a hit: at the highest dose activity change, negative = decrease | 280,000 tested, 0.93% active | AID 1463, 2008; also: potency is read from the fitted curve at half-maximal effect; nearly all actives have a fitted effect of over 55% in size
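Human tau K18 P301L (15 uM unlabeled, 0.24 uM Alexa 594-labeled) in 100 mM sodium acetate pH 7 with 20 uM heparin, 6 hr at 37 C. ThT 30 uM added, 1 hr ambient; Alexa 594 FP and total fluorescence read at 555/632 nm.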
Tau fibril FP = qHTS for Inhibitors of Tau Fibril Formation, Fluorescence Polarization. Microtubule-associated protein tau (Homo sapiens), P10636. K18 P301L tau heparin fibrillization, Alexa594 FP, 6 h. Potency, µM (top dose mostly 57.7 µM), for inactives: at the top dose activity, negative = inhibition, usual class: inhibitors. 280,000 tested, 0.39% active. AID 1468, 2008; also: potency is read from the fitted curve at half-maximal effect; nearly all actives have a fitted effect of over 55% in size
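Read-out: fluorescence polarization of Alexa 594-labeled tau (0.24 uM), 555 nm excitation, 632 nm emission. Mixtures held 15 uM unlabeled K18 P301L, compound and 20 uM heparin, pH 7 acetate buffer, incubated 6 hr at 37 C.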
NPSR antag = qHTS Assay for Antagonists of the Neuropeptide S Receptor: cAMP Signal Transduction. Q6W5P4. CHO-NPSR cells, cAMP TR-FRET, antagonist mode. AID 1461, 2008. Potency, µM (series often up to 38.3 µM), without a hit: top-dose activity change, negative = inhibition, actives largely listed as inhibitors. 220,000 tested, 1% active; also: potency is read from the fitted curve at half-maximal effect; nearly all actives have a fitted effect of over 50% in size
Target sequence (Q6W5P4 whole entry, looked up): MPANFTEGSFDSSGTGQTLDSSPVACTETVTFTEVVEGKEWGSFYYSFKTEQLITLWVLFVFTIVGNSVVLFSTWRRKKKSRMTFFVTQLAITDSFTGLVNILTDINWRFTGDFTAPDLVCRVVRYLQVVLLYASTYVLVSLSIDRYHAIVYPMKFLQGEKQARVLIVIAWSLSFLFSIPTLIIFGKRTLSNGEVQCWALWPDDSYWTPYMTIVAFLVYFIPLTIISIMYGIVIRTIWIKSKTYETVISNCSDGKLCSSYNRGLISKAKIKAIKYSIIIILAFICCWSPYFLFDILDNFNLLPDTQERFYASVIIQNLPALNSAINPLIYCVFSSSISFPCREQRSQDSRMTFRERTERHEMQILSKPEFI
JMJD2E inh = qHTS Assay for Inhibitors of Human Jumonji Domain Containing 2E (JMJD2E); Lysine-specific demethylase 4E (Homo sapiens), B2RXH2; JMJD2E catalytic domain, FDH-coupled NADH fluorescence (FDH is formaldehyde dehydrogenase); Potency, µM (highest dose often 57.1 µM), for the others: at the highest dose activity change, negative = inhibition, hits mostly inhibitors; 230,000 tested, 1.6% active; AID 2147, 2009; active = well fitted inhibition curve with a large enough effect, not every such curve was filed as active; inconclusive = small, poorly fitted or top-dose-only effect, or another doubt; inactive = no such curve, though single readings can be large or run the other way;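 also: potency is read from the fitted curve at half-maximal effect; 0% = wells with enzyme and -100% = buffer wells without enzyme; nearly all actives have a fitted effect of over 50% in size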
PNC assembly inh = High Content Assay for Compounds that inhibit the Assembly of the Perinucleolar Compartment; PC3M PTB-GFP, PNC prevalence imaging, 16 h; active compounds read low; activity change (PNC), negative = inhibition, % at 10 µM; 140,000 tested, 3.1% active; AID 2417, 2010;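 active = readout at or below -70, meaning at least 70% loss of cells showing the perinucleolar compartment, a nuclear body marking cancer cells; inconclusive = readout between -30 and a set limit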;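 also: plate controls were DMSO wells for no effect and camptothecin positive control wells for full effect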
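Read-out is percentage of cells bearing a perinucleolar compartment, from automated 20x imaging of fixed, Hoechst-stained PC3M PTB-GFP cells. Cells were seeded 4 h, then exposed 16 h to compound (23 nl of library stock) in duplicate plates.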
* = called active by the depositor; ? = inconclusive; / = not tested or not shown; [ ] = dose if it differs, or a comment. In the library only some 5.1% were active in any assay of this set; here they are far more common. Unless noted, calls follow the shape of the dose curve; as a rule, active = well fitted curve in the direction sought with a large enough effect; inconclusive = small, poorly fitted or top-dose-only effect, or another doubt; inactive = no such curve, though single readings can be large; an effect the other way counts as inactive or inconclusive. Unless noted, % is scaled to controls: 0 for no effect and ±100 for the full control effect.

SMILES	Tau ThT inhib	Tau fluor cs	Tau fibril FP	NPSR antag	JMJD2E inh	PNC assembly inh
O=C(OCC1OC(OC(=O)c2cc(O)c(O)c(OC(=O)c3cc(O)c(O)c(O)c3)c2)[C@@H](OC(=O)c2cc(O)c(O)c(OC(=O)c3cc(O)c(O)c(O)c3)c2)C(OC(=O)c2cc(O)c(O)c(OC(=O)c3cc(O)c(O)c(O)c3)c2)C1OC(=O)c1cc(O)c(O)c(OC(=O)c2cc(O)c(O)c(O)c2)c1)c1cc(O)c(O)c(OC(=O)c2cc(O)c(O)c(O)c2)c1 (stereo partly specified)	1.26µM*	0.501µM*[quencher]	?	/	0.282µM*	/
CC(=O)N1N=C(c2ccccc2)OC1c1ccc([N+](=O)[O-])s1 (stereo unspecified)	?	-18.1%	?	-2.5%	14.1µM*	/
O=C(COc1ccccc1)N1CCc2ccccc21	?	-3.9%	?	1.7%	2.4%	-82.0*
COC(=O)CN1C(C(=O)c2ccccc2)=C(OC(=O)c2ccc(C)cc2)c2ccccc2S1(=O)=O	?	-6.8%	8.4%	/	/	/
C=CCC(C)(NCc1ccccc1)C(=O)OCC (stereo unspecified)	-7.8%	-5.8%	-0.7%	/	1.9%	/
CN(C)c1ccc(CC2C(=O)Nc3ccccc32)cc1 (stereo unspecified)	31.6µM*	?	?	-3.0%	3.16µM*	/
Cc1cccc(N2C(=O)CC(SC(=Nc3ccccc3)Nc3ccccc3)C2=O)c1 (stereo unspecified)	-3.2%	?	?	-27.7%[46.1 µM]	0.9%	1.5
CCN1/C(=C/c2cc[n+](C)cc2)C=Cc2cc(C)ccc21	8.91µM*	10.9%	-4.8%	-27.0%	?	?
Cc1cc(C)c(C(N)=O)c(SCC(=O)c2ccc(Cl)cc2)n1	-15.0%	2.4%	1.8%	-12.3%[46.1 µM]	5.4%	32.8
N#CC12CCCCC1CC1CCCCC1(C#N)N2Cc1cccnc1 (stereo unspecified)	0.1%	-13.0%	-5.3%	8.5%[7.67 µM]	0.2%	-86.6*
CC(C)c1ccc(NC(=O)Cn2nnc(C(=O)NCc3ccc(Cl)cc3)c2N)cc1	0.4%	-3.8%	-13.7%	/	/	/
O=C1CC(c2ccc(Cl)cc2)Sc2nc(-c3ccc(F)cc3)nn21 (stereo unspecified)	-9.5%	1.5%	-0.8%	/	/	/
COc1cc(-c2oc3ccc(C)cc3c(=O)c2O)cc(OC)c1OC	?	-27.8%	-6.7%	/	/	/
CCN(CC)S(=O)(=O)c1cccc(NC(=O)/C=C/c2cccc([N+](=O)[O-])c2)c1	?	12.6µM*[quencher]	-18.2%	-25.0%[46.1 µM]	3.2%	7.0
S=C(NCc1ccccc1)N1CCc2ccccc2C1	-7.1%	?	?	-6.6%	4.4%	/
CCc1ccc(S(=O)(=O)c2nnn3c2nc(Nc2ccc(C)c(Cl)c2)c2sccc23)cc1	17.3%	-29.1%	?	/	/	/
COC(=O)C1(C)C=C(Nc2ccc(OC)cc2)C(=O)N1c1ccc(OC)cc1 (stereo unspecified)	-3.9%	-5.5%	-7.4%	/	-18.2%	/
CCC(OC(=O)c1cccs1)C(=O)NCc1ccco1 (stereo unspecified)	-21.7%	-2.5%	-9.4%	-0.9%[46.1 µM]	-5.2%	-101.1*
Cc1cc(C)cc(NC(=O)C(=O)NCC(c2ccc3c(c2)OCO3)N2CCOCC2)c1 (stereo unspecified)	-5.5%	-11.7%	-0.2%	/	/	/
CC(=O)Nc1ccc(S(=O)(=O)Nc2ccc(N3CCOCC3)cc2)cc1	-4.1%	1.4%	8.0%	-1.6%[46.1 µM]	3.7%	-23.1
COc1ccc2nc(SCC(O)c3cccc(Br)c3)[nH]c2c1 (stereo unspecified)	-14.3%	?	10.8%	/	/	/
c1ccc(-c2oc3ncnc(NCCCn4ccnc4)c3c2-c2ccccc2)cc1	?	-12.4%	-11.6%	?	?	?
Cn1c(=O)[nH]c(=O)c2c1nc(CN1CCN(c3ccc(F)cc3)CC1)n2CCc1ccccc1	-1.1%	-5.2%	-0.7%	-10.9%[46.1 µM]	-3.8%	-100.0*
Cc1ccccc1NC(=O)/C(C#N)=C\c1cccnc1	-15.8%	-3.4%	-0.9%	-5.6%[46.1 µM]	1.3%	-81.8*
Cc1ccccc1C(=O)Nc1ccc2nc(SCCOc3ccccc3)sc2c1	-9.7%	-16.9%	?	/	/	/
CCCNC(=O)c1ccc(-n2c(-c3ccccc3)cc3c2CCCCC3)cc1	5.2%	?	?	/	/	/
CCOc1ccc(S(=O)(=O)NCCc2c(C)[nH]c3c(Cl)cccc23)cc1C	-15.9%	10µM*[quencher]	6.7%	/	/	/
